Experimental data as given in PubChem BioAssay (EPA / NIEHS).
The source made the active and inactive calls. Rule for the calls: active = hit-call score of the fitted dose curve at least 0.9, where 1 is the maximum; inactive = score below 0.9.

Read-out: Monocyte Chemoattractant Protein-1 (MCP1), CCL2 (gene 6347)
Test: BSK_SAg_MCP1: BioMAP Diversity Plus: SAg Assay for Monocyte Chemoattractant Protein-1 (MCP1) Biomarker Activity (AID 2283090)
Details: primary human HUVEC with PBMC; actives raise or lower the signal
Protocol: BSK_SAg is a cell-based, multiplexed-readout assay that uses umbilical vein endothelium and peripheral blood mononuclear cells, a human vascular primary cell co-culture, with measurements taken at 24 hours after chemical dosing in a 96-well plate.BSK_SAg_MCP1 is an assay component measured in the BSK_SAg assay. It measures MCP-1 antibody related to regulation of gene expression using ELISA technology.Data from the assay component BSK_SAg_MCP1 was analyzed into 1 assay endpoint. This assay endpoint, BSK_SAg_MCP1, was analyzed with bidirectional fitting relative to DMSO as the negative control and baseline of activity. Using a type of binding reporter, gain or loss-of-signal activity can be used to understand changes in the signaling as they relate to the gene CCL2. Furthermore, this assay endpoint can be referred to as a primary readout, because this assay has produced multiple assay endpoints where this one serves a signaling function. To generalize the intended target to other relatable targets, this assay endpoint is annotated to the cytokine intended target family, where the subfamily is chemotactic factor.
The levels of cell surface (or secreted, indicated by the prefix "s") biomarker endpoints were measured by ELISA. Overt cytotoxicity to cells in confluent adherent cultures (all systems other than the BT system) was assessed by measuring total protein levels using sulforhodamine B (SRB) staining in parallel cultures at the time of biomarker measurements, indicated as SRB endpoints. For proliferation assays for adherent cell types, individual cell types are cultured at sub-confluence and relative cell numbers quantified by SRB staining at time points optimized for each system (48 h: 3C and CASM3C systems; 72 h: BT and HDF3CGF systems; 96 h: SAg system). SRB was performed by staining cells with 0.1% SRB after fixation with 10% TCA and reading wells at 560 nm.Viability and proliferation of PBMC (T cells) was quantified by Alamar Blue reduction for the SAg and BT systems. For PBMC viability (referred to as PBMC Cytotoxicity within the assay endpoint names), cells were plated (75,000/well in a 96-well plate) and then chemical samples added for 1 h before addition of activators, SEB and TSST-1 (20 ng/mL final concentration each). Cells were incubated for 90 h. Then, Alamar Blue (20 uL/well) (Invitrogen, Cat DAL1100) was added for 6 h, and the plates were read with a fluorescence microplate reader at 546/580 nm (excitation/emission). For PBMC proliferation, cells were plated and activated as above but incubated for only 16 h prior to addition of Alamar Blue. Plates were read after 6 h.

outcome, inactive:
CC(C)NCC(O)c1ccc(O)c(O)c1 (stereo not given), S=c1[nH]c2ccccc2s1, CC(=O)OC1CC(C)OC(C)O1 (stereo not given), CCCCCCCCCC[N+](C)(C)[O-], CCCCC(CC)CO (stereo not given), CCCCCCCC(=O)OC, O=C(O)c1[nH]n(-c2ccc(S(=O)(=O)O)cc2)c(=O)c1N=Nc1ccc(S(=O)(=O)O)cc1, Cc1cn([C@H]2C=C[C@@H](CO)O2)c(=O)[nH]c1=O, NC1CCCCC1, CC(=O)[C@@]1(O)CC[C@H]2[C@@H]3CCC4=CC(=O)CC[C@]4(C)[C@H]3CC[C@@]21C, CC(=O)O, CCCCOC(=O)CCCCC(=O)OCCCC, c1ccc2occc2c1, CN(C)C(=O)NC1(c2ccccc2)CCN(CC[C@@]2(c3ccc(F)c(F)c3)CN(C(=O)c3ccccc3)CCO2)CC1, COc1ccc(C(=O)Nc2nc3ccccc3c(NCc3ccccc3)c2C#N)cc1, CCCCc1nc2cccnc2n1Cc1ccc(-c2ccccc2-c2nnn[nH]2)cc1, CCc1nc(N)nc(N)c1-c1ccc(Cl)cc1, CCCC[C@H]1CN(CC2CCOCC2)C(=O)OC12CCN(C1(C)CCN(C(=O)c3c(C)ncnc3C)CC1)CC2, O=C(O)CC(O)(CC(=O)O)C(=O)O, Cn1cnc2c1c(=O)[nH]c(=O)n2C, CC(C)(C)c1ccccc1, CC(COCC(C)OC(=O)c1ccccc1)OC(=O)c1ccccc1 (stereo not given), CC(=O)S[C@H](C(=O)N[C@H]1Cc2ccccc2[C@H]2CCC[C@@H](C(=O)O)N2C1=O)C(C)C, NC=O, CCC(C)N(C)C(=O)c1cc2ccccc2c(-c2ccccc2Cl)n1 (stereo not given), CSc1ccc(Oc2ccc(S(N)(=O)=O)cc2CN(C)C)cc1C, CN(C)CCCN(C)CCCN(C)C, CCOCCOCCO, O=C1NC(=O)C(c2ccccc2)(c2ccccc2)N1, CCCCCCCCCCCCCCOS(=O)(=O)O, CC(N)=O, CC1=C(C)S(=O)(=O)CCS1(=O)=O, Cc1occc(=O)c1O, O=C(O)CN(CC(=O)O)CC(=O)O, O=C1CCCCC1, Cc1cc(Cc2ccc(N)c(C)c2)ccc1N, O=C(O)c1cccnc1, O=[Si]=O

AC50, active:
COC(=O)[C@H]1[C@H]2C[C@@H]3c4[nH]c5cc(OC)ccc5c4CCN3C[C@H]2C[C@@H](OC(=O)c2cc(OC)c(OC)c(OC)c2)[C@@H]1OC 22.6 µM, Nc1nc(Cl)nc2c1ncn2[C@H]1C[C@H](O)[C@@H](CO)O1 3.09 µM
